Rows were chosen to be rich in hits. Some 6.9% of all compounds tested hit in one or more screens of this group.
Giardia killer – kills Giardia lamblia; Giardia lamblia trophozoite viability; activity change, % at 7.66 µM, hits read low; 340,000 tested, 0.15% active; in the data active = activity change below about -80%; inconclusive = between about -30% and that limit;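 also: parasites exposed to compound for two days anaerobically before the ATP read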
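Luminescence from cellular ATP indicates surviving trophozoites (100 cells/well) following 48 hrs anaerobic compound treatment at 37 deg C; signal develops 15-30 min at room temperature.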
Vif-A3F inh – blocks the Vif interaction with APOBEC3F; HeLa A3F-eYFP + Vif (tagged APOBEC3F with the HIV-1 protein that degrades it), YFP fluorescence increase; Potency, µM (series often up to 46.1 µM); 390,000 tested, 0.2% active; also: nearly all actives have a fitted effect of over 65% in size
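HeLa cells stably expressing A3F-eYFP plus Vif, plated and incubated overnight at 37 deg C, then exposed to compounds overnight at 37 deg C. Blocked degradation read as raised yellow fluorescence (Ex 488/Em 500-530).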
MCF10A rereplic – induces DNA re-replication in MCF 10a normal breast cells. AID 624296. MCF 10A DNA re-replication, Hoechst nuclear intensity, 48 h. Potency, µM (doses to about 46.1 µM), actives largely listed as activators. 350,000 tested, 2.9% active; also: nearly all actives have a fitted effect of over 50% in size
SW480 rerep – DNA re-replication induction in SW480 cells | SW480 DNA re-replication, Hoechst DNA content imaging, 48 h | Potency, µM (top dose mostly 46.1 µM), actives largely listed as activators | 340,000 tested, 1.8% active | AID 624297; also: nearly all actives have a fitted effect of over 55% in size
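Cells (250 per well) received 23 nL compound or DMSO by pin tool and were kept 48 hr at 37 C, 5% CO2. Nuclei were then stained with Hoechst for 40 min and scanned for DNA content.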
IL1B secr inh – inhibitors of inflammasome signaling (IL-1 beta secretion); THP-1 LPS/ATP IL-1B secretion, AlphaLISA, 16 h; active compounds read low; activity change, % at 57.5 µM; 360,000 tested, 4.7% active; in the data active = activity change below about -50%; inconclusive = mostly about -30% to -49%
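Secreted IL-1B measured by AlphaLISA bead assay after 16 h compound exposure of THP-1 cells; compounds (final up to 57.5 uM) added 1 h before LPS (250 ng/mL) and ATP (1.25 mM) stimulation; lower signal means less secretion.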
Vif-A3G inh – blocks the Vif interaction with human APOBEC3G. Q9HC16. HeLa A3G-eYFP + Vif (tagged APOBEC3G with the HIV-1 protein that degrades it), YFP fluorescence, overnight. Potency, µM (doses to about 46.1 µM), usual class: inhibitors. 410,000 tested, 0.076% active; also: nearly all actives have a fitted effect of over 60% in size
Target sequence (Q9HC16 whole entry, looked up): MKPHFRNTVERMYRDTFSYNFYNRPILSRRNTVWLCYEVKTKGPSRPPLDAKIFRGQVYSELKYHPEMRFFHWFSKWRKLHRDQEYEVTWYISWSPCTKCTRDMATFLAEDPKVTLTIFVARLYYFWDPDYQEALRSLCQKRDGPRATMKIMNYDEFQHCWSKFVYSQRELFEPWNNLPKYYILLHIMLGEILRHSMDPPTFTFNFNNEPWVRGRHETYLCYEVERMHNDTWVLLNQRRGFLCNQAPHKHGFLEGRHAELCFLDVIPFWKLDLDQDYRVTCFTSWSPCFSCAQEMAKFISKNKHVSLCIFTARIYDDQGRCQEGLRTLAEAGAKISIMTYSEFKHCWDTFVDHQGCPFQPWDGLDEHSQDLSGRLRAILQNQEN
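HeLa cells stably expressing Vif and C-terminally eYFP-tagged A3G, seeded overnight at 37 deg C, then exposed to compound by pintool overnight at 37 deg C. Rise in yellow fluorescence (Ex 488/Em 500-530, Acumen) marks blocked Vif-driven A3G degradation.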
Numbers stand for hits; 0 = inactive; ? = inconclusive; - = no result given. Unless noted, calls follow the shape of the dose curve; as a rule, active = well fitted curve in the direction sought with a large enough effect; inconclusive = small, poorly fitted or top-dose-only effect, or another doubt; inactive = no such curve, though single readings can be large; an effect the other way counts as inactive or inconclusive.

SMILES	Giardia killer	Vif-A3F inh	MCF10A rereplic	SW480 rerep	IL1B secr inh	Vif-A3G inh
O=C/C(=C\Nc1ccccn1)c1nc2cc(Cl)ccc2o1	0	0	15.8µM	0	0	0
COc1ccc(C)cc1Nc1n[n+](-c2ccccc2)c(-c2cc(OC)c(OC)cc2Br)s1	0	0	0	?	0	0
O=C(CCN1CCOCC1)Nc1cc(C(=O)Nc2ccc(Cl)cc2)ccc1N1CC2CC(C1)c1cccc(=O)n1C2 (configuration not stated)	0	0	0	0	-63	0
CC(NO)/C(=N\O)c1cccs1 (configuration not stated)	0	0	3.7µM	?	0	0
CSc1nnc2c(n1)OC(c1cccc(O)c1Cl)Nc1ccccc1-2 (configuration not stated)	-	0	-	-	-	0
Cc1ccc(C(c2c(NC(=O)c3ccco3)sc(C)c2C)N2CCOCC2)cc1 (configuration not stated)	-	0	-	-	0	0
CCCCCC(=O)N[C@@H](c1ccccc1)[C@@H](O)C(=O)O[C@H]1C[C@@]2(O)[C@@H](OC(=O)c3ccccc3)C3[C@](C)(C(=O)[C@H](OC(C)=O)C(=C1C)C2(C)C)[C@@H](O)C[C@H]1OC[C@@]31OC(C)=O (some centres not stated)	0	0	?	0.184µM	0	0
Cc1ccc(NC2=NC(c3ccccc3)n3c(nc(C)cc3=O)N2)c(C)c1 (configuration not stated)	0	0	0	0	-74	0
CC/C(=C\C(=O)c1ccncc1)Nc1ccc(Br)cc1	0	0	0	0	-67.3	0
CN(Cc1ccccc1)C(=O)c1ccc(Nc2nc(C(N)Cc3ccccc3)cs2)nc1 (configuration not stated)	-	-	-	-	0	0
Cc1cc(C)nc(/N=C(\N)Nc2ccc(C)c([N+](=O)[O-])c2)n1	0	0	0	0	-112	0
O=C(Nc1cccc(-c2nnc(-c3ccco3)o2)c1)c1ccccc1	0	?	?	0	-77.7	0
COc1cc(/C=C2\C(=O)ON=C2c2ccc(Cl)cc2)ccc1O	0	0	?	?	-94.5	?
CCCn1ccc2c(OCC(=O)Nc3ccccc3C(=O)OCC)cccc2c1=O	-	0	-	-	-	0
COc1cccc(Nc2sc(C(=O)c3ccc(F)cc3)c(N)c2C(=O)NCc2ccc(C)cc2)c1	-	0	-	-	-	0
COc1ccc(N2CCN(c3nc(-c4cccs4)nc4ccccc34)CC2)cc1	0	0	0	0	0	0
Cc1ccc2c(c1)C(=O)CC(c1ccc3c(c1)OCCO3)O2 (configuration not stated)	0	0	16.4µM	0	?	0
O=C(COc1ccc2ccccc2c1)NC1CC(=O)N(c2cccc(F)c2)C1 (configuration not stated)	-	0	-	-	-	0
O=C(NC1CCCC1)c1ccc2nc(-c3ccco3)c(-c3ccco3)nc2c1	0	0	?	?	?	0
CC(C)(C)CC(=O)NCCc1csc(-c2ccccc2)n1	0	0	0	0	0	0
CCOC(=O)c1c(C2COc3ccccc3O2)csc1NC(=O)c1ccco1 (configuration not stated)	0	0	0	0	-54.1	0
Nc1ccc(S(=O)(=O)NCC(=O)OCCOc2ccccc2)cc1[N+](=O)[O-]	0	0	15µM	0	-93	0
CCOc1ccc2[nH]c3ncccc3c(=O)c2c1	0	0	0	?	-60	0
Cc1ccc(C(OCC(O)CNC(CO)C(O)c2ccc([N+](=O)[O-])cc2)c2ccccc2)cc1 (configuration not stated)	0	0	?	?	-84.3	0
COc1cc(Nc2nn(-c3ccc(OC(F)(F)F)cc3)nc2C(C)=O)cc(OC)c1	-	0	-	-	-	0
Cc1ccc(C)c(N2CCN(C(=O)CCc3nc(-c4ccc(Br)cc4)no3)CC2)c1	0	0	0	0	0	0
CCc1cc2ccc(C)cc2nc1SCC(=O)c1ccc(NC(C)=O)cc1	0	0	0	0	-61.1	0
